Assay results as given in PubChem BioAssay (NCI).
This is part of a sample that, as a whole, favours compounds with a hit. Of some 79,000 tested, about 15% had one in any assay. Unmarked numbers belong to inactive results. Activity calls are given as the source filed them. Rule as the data show it: active = growth inhibition above about 70%; inactive = the rest.

How the values were obtained:
[1] = NCI Yeast Anticancer Drug Screen. Data for the wt1 strain (AID 149);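 also: 0% = growth of vehicle-treated wt1 cultures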; details: S. cerevisiae wt1 strain (SPY 50644) growth inhibition, hits give high values
Summary of the method: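 Yeast wt1 strain exposed to compounds; growth inhibition measured relative to vehicle-treated controls.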

[2] = NCI Yeast Anticancer Drug Screen. Data for the rad50EPP+ strain (AID 151);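 also: 0% = growth of vehicle-treated control cultures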; details: S. cerevisiae rad50 mutant strain, hits give high values
Summary of the method: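 One strain with a rad50 alteration (rad50EPP+) was compound-treated, its growth then compared to that of vehicle controls.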

[3] = NCI Yeast Anticancer Drug Screen. Data for the mgt1 strain (AID 153); details: S. cerevisiae mgt1 mutant growth inhibition, hits give high values
Summary of the method: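 After exposure of the mgt1 yeast mutant to compound, growth was measured and reported as inhibition compared with vehicle controls.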

[4] = NCI Yeast Anticancer Drug Screen. Data for the rad50 strain (AID 155);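 also: 0% = growth of vehicle-only cultures of the same strain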; details: S. cerevisiae rad50 strain growth inhibition, hits give high values
Summary of the method: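 Yeast carrying a defined DNA repair defect were exposed to test compounds, and growth was compared with vehicle-treated controls to give percent inhibition.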

[5] = NCI Yeast Anticancer Drug Screen. Data for the mec2-1 strain (AID 157); details: S. cerevisiae mec2-1 strain, hits give high values
Summary of the method: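 Test agents were screened against the mec2-1 yeast strain, with defined DNA repair or cell cycle alteration. Growth was scored as inhibition against vehicle-only controls.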

[6] = NCI Yeast Anticancer Drug Screen. Data for the rad14 strain (AID 159);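 also: 0% = growth of vehicle-treated control cultures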; details: S. cerevisiae rad14 strain growth inhibition, hits give high values
Summary of the method: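 Yeast cells carrying a defined DNA-repair defect were exposed to compounds, and growth inhibition was calculated relative to vehicle-treated control cultures.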

[7] = NCI Yeast Anticancer Drug Screen. Data for the sgs1 mgt1 strain (AID 161);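 also: 0% = growth of cultures given vehicle only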; details: S. cerevisiae sgs1 mgt1 strain, hits give high values
Summary of the method: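 Test agents were incubated with a DNA-repair-mutant yeast strain. Growth was then read and compared against vehicle-treated controls.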

[8] = NCI Yeast Anticancer Drug Screen. Data for the CLN2oe strain (AID 163);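 also: 0% = growth of vehicle-only control cultures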; details: S. cerevisiae CLN2oe strain, hits give high values
Summary of the method: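 Here, growth inhibition in a cell-cycle-altered yeast strain after compound exposure was quantified against vehicle control growth.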

[9] = NCI Yeast Anticancer Drug Screen. Data for the cln2 rad14 strain (AID 165);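 also: 0% = growth equal to vehicle treated cultures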; details: S. cerevisiae cln2 rad14 strain, hits give high values
Summary of the method: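 Growth of compound-exposed yeast (cln2 rad14 genotype) measured and expressed as inhibition relative to vehicle.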

[10] = NCI Yeast Anticancer Drug Screen. Data for the bub3 strain (AID 167); details: S. cerevisiae bub3 mutant strain, hits give high values
Summary of the method: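 Compounds were applied to a genetically altered yeast strain carrying a cell-cycle control defect. Growth inhibition was scored against vehicle-treated controls.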

[11] = NCI Yeast Anticancer Drug Screen. Data for the wt2 strain (AID 169);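 also: 0% = growth of vehicle-treated yeast cultures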; details: S. cerevisiae wt2 strain growth inhibition, hits give high values
Summary of the method: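 Genetically defined yeast strains from a DNA-repair/cell-cycle panel were used. Compound-exposed yeast growth was measured, and the inhibition was calculated relative to vehicle treatment.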

[12] = NCI Yeast Anticancer Drug Screen. Data for the mlh1 strain (AID 171);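 also: 0% = growth of vehicle-treated control cultures of the same strain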; details: S. cerevisiae mlh1 strain growth inhibition, hits give high values
Summary of the method: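 Here the genetically defined yeast mutant is grown with each compound, and the extent to which its growth falls below that of vehicle-exposed cells is reported.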

[13] = NCI Yeast Anticancer Drug Screen. Data for the sgs1 strain (AID 173);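 also: 0% = growth of vehicle-only control cultures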; details: S. cerevisiae sgs1 mutant, hits give high values
Summary of the method: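 Relative growth inhibition, referenced to vehicle, was determined in a yeast strain with a defined alteration affecting DNA damage repair or cell cycle control after compound exposure.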

[14] = NCI Yeast Anticancer Drug Screen. Data for the mlh1 rad18 strain (AID 175); details: S. cerevisiae mlh1 rad18 strain growth inhibition, hits give high values
Summary of the method: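 In this whole-cell yeast screen, a strain with altered DNA damage repair is challenged with compound, and its growth is measured against matched vehicle-treated controls.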

[15] = NCI Yeast Anticancer Drug Screen. Data for the rad18 strain (AID 177); details: S. cerevisiae rad18 mutant growth inhibition, hits give high values
Summary of the method: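 Screen uses a yeast strain with a defined lesion in DNA damage repair; compound effect is read as loss of growth compared to untreated vehicle cultures.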

[16] = at 5.0 µM (retest, dose inferred, filed as 0.5)
[17] = at 50.0 µM (retest, dose inferred, filed as 5.0)

CC(C(=O)N1C(=O)N(C(=O)C(C)C(O)c2ccccc2)C2CCCCC21)C(O)c1ccccc1 (stereo unspecified)
growth inhibition ([1]; at 1.2 µM): 2% | growth inhibition ([1]; at 3.7 µM): -1% | growth inhibition ([1]; at 11.0 µM): 7% | growth inhibition ([1]; at 33.0 µM): 3% | growth inhibition ([1]; at 100.0 µM): 12% | growth inhibition ([2]; at 1.2 µM): 0% | growth inhibition ([2]; at 3.7 µM): -3% | growth inhibition ([2]; at 11.0 µM): 0% | growth inhibition ([2]; at 33.0 µM): 2% | growth inhibition ([2]; at 100.0 µM): 3% | growth inhibition ([3]; at 1.2 µM): -4% | growth inhibition ([3]; at 3.7 µM): 0% | growth inhibition ([3]; at 11.0 µM): 1% | growth inhibition ([3]; at 33.0 µM): 1% | growth inhibition ([3]; at 100.0 µM): 29% | growth inhibition ([4]; at 1.2 µM): 0% | growth inhibition ([4]; at 3.7 µM): -9% | growth inhibition [4, 16]: -5% | growth inhibition ([4]; at 11.0 µM): -7% | growth inhibition ([4]; at 33.0 µM): 16% | growth inhibition [4, 17]: 8% | growth inhibition ([4]; at 50.0 µM): 97.1% (active) | growth inhibition ([4]; at 100.0 µM): 20% | growth inhibition ([5]; at 1.2 µM): 3% | growth inhibition ([5]; at 3.7 µM): 1% | growth inhibition [5, 16]: -7% | growth inhibition ([5]; at 11.0 µM): 2% | growth inhibition ([5]; at 33.0 µM): 14% | growth inhibition [5, 17]: -2% | growth inhibition ([5]; at 50.0 µM): 97.2% (active) | growth inhibition ([5]; at 100.0 µM): 24% | growth inhibition ([6]; at 1.2 µM): 2% | growth inhibition ([6]; at 3.7 µM): 1% | growth inhibition ([6]; at 11.0 µM): 4% | growth inhibition ([6]; at 33.0 µM): 9% | growth inhibition ([6]; at 100.0 µM): 20% | growth inhibition [7, 16]: -7% | growth inhibition [7, 17]: 11% | growth inhibition ([7]; at 50.0 µM): 97.5% (active) | growth inhibition ([8]; at 1.2 µM): 1% | growth inhibition ([8]; at 3.7 µM): -2% | growth inhibition ([8]; at 11.0 µM): 4% | growth inhibition ([8]; at 33.0 µM): 11% | growth inhibition ([8]; at 100.0 µM): 15% | growth inhibition [9, 16]: 87% (active) | growth inhibition [9, 17]: 14% | growth inhibition ([9]; at 50.0 µM): 96.5% (active) | growth inhibition ([10]; at 1.2 µM): -2% | growth inhibition ([10]; at 3.7 µM): -1% | growth inhibition [10, 16]: -13% | growth inhibition ([10]; at 11.0 µM): -2% | growth inhibition ([10]; at 33.0 µM): 1% | growth inhibition [10, 17]: -9% | growth inhibition ([10]; at 50.0 µM): 97.8% (active) | growth inhibition ([10]; at 100.0 µM): 4% | growth inhibition ([11]; at 1.2 µM): -2% | growth inhibition ([11]; at 3.7 µM): -1% | growth inhibition ([11]; at 11.0 µM): 1% | growth inhibition ([11]; at 33.0 µM): 7% | growth inhibition ([11]; at 100.0 µM): 29% | growth inhibition ([12]; at 1.2 µM): 0% | growth inhibition ([12]; at 3.7 µM): 0% | growth inhibition ([12]; at 11.0 µM): 1% | growth inhibition ([12]; at 33.0 µM): 11% | growth inhibition ([12]; at 100.0 µM): 26% | growth inhibition ([13]; at 1.2 µM): 2% | growth inhibition ([13]; at 3.7 µM): 2% | growth inhibition ([13]; at 11.0 µM): 0% | growth inhibition ([13]; at 33.0 µM): 23% | growth inhibition ([13]; at 100.0 µM): 46% | growth inhibition [14, 16]: 2% | growth inhibition [14, 17]: 1% | growth inhibition ([14]; at 50.0 µM): 97.2% (active) | growth inhibition ([15]; at 1.2 µM): 2% | growth inhibition ([15]; at 3.7 µM): 4% | growth inhibition ([15]; at 11.0 µM): 5% | growth inhibition ([15]; at 33.0 µM): 20% | growth inhibition ([15]; at 100.0 µM): 27%

O=C(NNc1ccccc1)C(CCCCNS(=O)(=O)Cc1ccccc1)NS(=O)(=O)Cc1ccccc1 (stereo unspecified)
growth inhibition ([1]; at 1.2 µM): 4% | growth inhibition ([1]; at 3.7 µM): 9% | growth inhibition ([1]; at 11.0 µM): 26% | growth inhibition ([1]; at 33.0 µM): 44% | growth inhibition ([1]; at 100.0 µM): 54% | growth inhibition ([2]; at 1.2 µM): 3% | growth inhibition ([2]; at 3.7 µM): 10% | growth inhibition ([2]; at 11.0 µM): 25% | growth inhibition ([2]; at 33.0 µM): 55% | growth inhibition ([2]; at 100.0 µM): 68% | growth inhibition ([3]; at 1.2 µM): 0% | growth inhibition ([3]; at 3.7 µM): 11% | growth inhibition ([3]; at 11.0 µM): 13% | growth inhibition ([3]; at 33.0 µM): 18% | growth inhibition ([3]; at 100.0 µM): 18% | growth inhibition ([4]; at 1.2 µM): 5% | growth inhibition ([4]; at 3.7 µM): 10% | growth inhibition [4, 16]: 18% | growth inhibition ([4]; at 11.0 µM): 36% | growth inhibition ([4]; at 33.0 µM): 56% | growth inhibition [4, 17]: 53% | growth inhibition ([4]; at 50.0 µM): 51.2% | growth inhibition ([4]; at 100.0 µM): 85% (active) | growth inhibition ([5]; at 1.2 µM): -2% | growth inhibition ([5]; at 3.7 µM): 8% | growth inhibition [5, 16]: 5% | growth inhibition ([5]; at 11.0 µM): 25% | growth inhibition ([5]; at 33.0 µM): 48% | growth inhibition [5, 17]: 34% | growth inhibition ([5]; at 50.0 µM): 26.4% | growth inhibition ([5]; at 100.0 µM): 39% | growth inhibition [7, 16]: 10% | growth inhibition [7, 17]: 54% | growth inhibition ([7]; at 50.0 µM): 51.5% | growth inhibition ([8]; at 1.2 µM): 1% | growth inhibition ([8]; at 3.7 µM): 6% | growth inhibition ([8]; at 11.0 µM): 31% | growth inhibition ([8]; at 33.0 µM): 51% | growth inhibition ([8]; at 100.0 µM): 44% | growth inhibition [9, 16]: 5% | growth inhibition [9, 17]: 46% | growth inhibition ([9]; at 50.0 µM): 14.8% | growth inhibition ([10]; at 1.2 µM): 1% | growth inhibition ([10]; at 3.7 µM): 3% | growth inhibition [10, 16]: 11% | growth inhibition ([10]; at 11.0 µM): 44% | growth inhibition ([10]; at 33.0 µM): 87% (active) | growth inhibition [10, 17]: 86% (active) | growth inhibition ([10]; at 50.0 µM): 53.6% | growth inhibition ([10]; at 100.0 µM): 47% | growth inhibition ([11]; at 1.2 µM): 2% | growth inhibition ([11]; at 3.7 µM): 6% | growth inhibition ([11]; at 11.0 µM): 22% | growth inhibition ([11]; at 33.0 µM): 28% | growth inhibition ([11]; at 100.0 µM): 51% | growth inhibition ([12]; at 1.2 µM): 1% | growth inhibition ([12]; at 3.7 µM): 1% | growth inhibition ([12]; at 11.0 µM): 11% | growth inhibition ([12]; at 33.0 µM): 32% | growth inhibition ([12]; at 100.0 µM): 44% | growth inhibition ([13]; at 1.2 µM): 2% | growth inhibition ([13]; at 3.7 µM): 7% | growth inhibition ([13]; at 11.0 µM): 25% | growth inhibition ([13]; at 33.0 µM): 42% | growth inhibition ([13]; at 100.0 µM): 68% | growth inhibition [14, 16]: 14% | growth inhibition [14, 17]: 56% | growth inhibition ([14]; at 50.0 µM): 75.2% (active) | growth inhibition ([15]; at 1.2 µM): 2% | growth inhibition ([15]; at 3.7 µM): 19% | growth inhibition ([15]; at 11.0 µM): 62% | growth inhibition ([15]; at 33.0 µM): 90% (active) | growth inhibition ([15]; at 100.0 µM): 50%
